From PubChem
Jurkat NFkB inh – inhibitors of the PMA/ionomycin-induced NF-kB reporter in Jurkat cells; inhibition, % at 4 µM; PMA/ionomycin-induced NF-kB luciferase reporter, luminescence; 330,000 compounds, 0.53% hits; AID 435003; in the data active means inhibition above about 50%
Gli-Sufu block – antagonists of Gli-Sufu signaling; AID 588413; inhibition, % at 5 µM; Sufu-KO-LIGHT fibroblasts, Gli luciferase reporter luminescence; 340,000 compounds, 0.74% hits;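 active means inhibition above about 55%, limit read from the data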
697 NFkB inh – inhibitors of the PMA/ionomycin-induced NF-kB reporter in 697 B cells; 697 B-cell NF-kB luciferase reporter, 16 h; inhibition, % at 4 µM; 330,000 compounds, 0.33% hits; AID 435022; in the data active means inhibition above about 35%
GalR3 antag – antagonists of human GalR3 | O60755 | HEK293 GalR3-CNG cAMP membrane potential fluorescence; galR3 body fused to GalR1 C-terminus | inhibition, % at 3 µM | 360,000 compounds, 0.44% hits | AID 651719;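 active means inhibition above the screen-wide average plus 3 SD, cut at about 13% in these data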;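 further: forskolin and galanin both at EC90 stimulate the cells; cAMP rise reported by CNG channel membrane potential dye signal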
NR2F2 inh – blocks human COUP-TFII nuclear receptor; inhibition, % at 8.6 µM; HEK293T NGFI-A luciferase reporter, luminescence; P24468; 370,000 compounds, 0.7% hits;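 active means inhibition above a per-plate cutoff, mean inhibition of test wells between control levels plus 3 SD, cut at about 38% in these data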;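 further: cells cotransfected with COUP-TFII expression vector driving the NGFI-A reporter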
Target sequence (P24468 whole entry, looked up): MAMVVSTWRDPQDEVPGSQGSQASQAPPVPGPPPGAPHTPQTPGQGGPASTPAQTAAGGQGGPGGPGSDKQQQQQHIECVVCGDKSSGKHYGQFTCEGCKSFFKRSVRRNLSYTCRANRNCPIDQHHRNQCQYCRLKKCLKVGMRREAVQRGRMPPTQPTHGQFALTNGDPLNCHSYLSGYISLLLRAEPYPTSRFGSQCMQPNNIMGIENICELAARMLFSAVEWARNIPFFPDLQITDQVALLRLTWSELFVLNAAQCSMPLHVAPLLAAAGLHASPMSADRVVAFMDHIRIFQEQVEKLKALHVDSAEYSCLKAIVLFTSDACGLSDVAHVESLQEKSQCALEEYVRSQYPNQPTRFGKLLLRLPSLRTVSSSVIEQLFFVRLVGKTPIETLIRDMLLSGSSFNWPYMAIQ
Jurkat NFkB conf – inhibitors of the PMA/ionomycin-induced NF-kB reporter in Jurkat cells, retest; shares compounds with Jurkat NFkB inh; Jurkat NF-kB luciferase, 16 h; inhibition, % at 4 µM; 2,700 compounds, 27% hits; AID 435020;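 active means inhibition reaching about 45% at 4 µM in either replicate, limit read from the data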
A number is an active result; i = inactive; nt = not tested or not shown. This is a sample that favours compounds with a hit; in the whole collection about 2% have one here.

SMILES	Jurkat NFkB inh	Gli-Sufu block	697 NFkB inh	GalR3 antag	NR2F2 inh	Jurkat NFkB conf
COC(=O)c1cc(-c2ccc(C)c3ccccc23)c(=O)n2c1CCC2	nt	nt	nt	nt	i	nt
Cc1cccc(NC(=O)CN2C(=O)CCSc3ccccc32)c1C	nt	nt	nt	nt	i	nt
NCCOc1ccccc1-c1ccccc1	i	i	i	i	i	nt
Cc1cccc(-c2nnc(SCC(=O)Nc3ccc(-c4nc5ccc(C)cc5s4)cc3)n2Cc2ccco2)c1	nt	nt	nt	nt	i	nt
CCOC(=O)[C@]12CCCCC/C=C\1N(Cc1ccc(OC)cc1)C(=O)[C@H]2CC(=O)NCc1cccc2ccccc12	nt	nt	nt	nt	i	nt
Cc1c(C(=O)OCc2ccccc2)[nH]c2c1C(=O)CC(c1ccco1)C2 (stereo not given)	63	i	i	nt	nt	i
CC(C)Oc1ccc(Oc2ccc(C#C[C@H](C)N3C(=O)c4ccccc4C3=O)cc2)cn1	nt	nt	nt	nt	i	nt
C#CCNC(=O)C[C@@H]1C(=O)N(Cc2ccc(OC)cc2)C2=CCN(C(=O)OC(C)(C)C)C[C@]21C(=O)OCC	nt	nt	nt	nt	i	nt
O=C(Cc1ccc(-c2ccccc2)cc1)NCc1ccccc1	62	i	i	i	i	i
COC(=O)c1cccc(NC(=O)NC(=O)c2ccccc2Cl)c1	62	i	i	i	i	i
COc1ccc(N=Nc2ccc(O)c3ncccc23)cc1	74	61	i	i	i	i
CC(C)NCC(O)Cn1c2c(c3ccccc31)CCc1c-2cnn1-c1ccccc1 (stereo not given)	59	i	i	i	i	i
Clc1ccc(-c2c[n+](Cc3ccc(Br)cc3)c3n2CCCCC3)cc1	i	i	i	i	i	nt
CCOc1ccc(NC(=O)C2CCC(CNc3c(N4CCCCC4)c(=O)c3=O)CC2)cc1 (stereo not given)	i	i	i	i	i	nt
COc1cccc(N=Nc2ccc(O)c3ncccc23)c1	70	68	i	i	i	i
O=C(CCc1ccccc1-c1ccccc1CCNC(=O)c1ccc(F)c(F)c1)NCc1ccccc1	nt	nt	nt	nt	i	nt
Cn1c(C(=O)Nc2ccc3c(c2)OCO3)cc2sccc21	i	i	i	i	i	i
COc1ccc(-c2coc3c(C(=O)NCCc4ccccc4)cccc23)c(C)c1	nt	nt	nt	i	i	nt
CCN1/C(=C/C=C/c2oc3ccc4ccccc4c3[n+]2CC)Oc2ccc3ccccc3c21	92	74	i	nt	nt	i
COc1ccc(N2CCN(C(=O)c3ccc(CS(=O)c4cccc(C)c4)o3)CC2)cc1 (stereo not given)	i	i	i	i	i	nt
NC(=O)c1ccccc1OCC(=O)Nc1ccc2c(c1)CCC2	i	i	i	i	i	nt
CN1CCN(C(=O)c2ccccc2NC(=O)c2sc3ccccc3c2Cl)CC1	i	i	i	i	i	nt
O=C(NCc1ccc(C(F)(F)F)cc1)c1ccc(-c2ccc(F)c(F)c2)c2ccoc12	nt	nt	nt	i	i	nt
COCCOC(=O)c1[nH]c2c(c1C)C(=O)CC(c1cc(OC)c(OC)c(OC)c1)C2 (stereo not given)	i	i	i	i	i	nt
COc1cc(/C=C/[N+](=O)[O-])ccc1OCc1cccc(C(=O)O)c1	69	i	i	nt	nt	i
SMILES	Jurkat NFkB inh	Gli-Sufu block	697 NFkB inh	GalR3 antag	NR2F2 inh	Jurkat NFkB conf
COc1cc(NC(=O)c2cc(-c3ccc4c(c3)OCO4)on2)cc(OC)c1OC	66	i	i	i	i	i
CC(C)(C)OC(=O)/C=C/[C@H](CCCCl)Sc1ccc(C(C)(C)C)cc1	nt	nt	nt	nt	i	nt
CC(=O)c1ccc(Nc2nc(=O)c3cccnc3s2)cc1	i	i	i	i	i	nt
CCCCC(=O)NC(c1ccc(OC)cc1)c1ccc2cccnc2c1O (stereo not given)	nt	nt	nt	i	i	nt
Cc1c(C(=O)OCCOC(C)C)[nH]c2c1C(=O)CC(c1ccco1)C2 (stereo not given)	60	i	i	nt	nt	i
c1ccc(CSC2=NNC(c3ccccn3)S2)cc1 (stereo not given)	71	i	i	i	i	i
Cc1ccc(Cn2c(=N)n(CC(O)COc3ccccc3)c3ccccc32)cc1 (stereo not given)	53	i	i	i	i	i
CC(C)(C)CN1C(N)=NC[C@H]1Cc1ccc(O)cc1	i	i	i	i	i	nt
C=CCOc1c(Cl)cc(CNc2ccc(C)c(Cl)c2)cc1OC	60	nt	i	nt	nt	i
CS(=O)c1nc(-c2ccc(Br)cc2)cc(-c2ccccc2)c1C#N (stereo not given)	93	i	i	i	i	91
O=C1N(c2ccccc2)CC2CC(c3ccccc3)N3CCCC123 (stereo not given)	nt	nt	nt	nt	i	nt
CC(=O)Oc1cc(C)c(Cl)c2c(OC(C)=O)cc(C(C)=O)c(O)c12	nt	nt	nt	i	i	nt
CCOC(=O)c1[nH]c2c(c1C)C(=O)CC(c1ccco1)C2 (stereo not given)	75	i	i	i	i	55
O=C1NC(=O)/C(=C/c2cccc([N+](=O)[O-])c2)N1	i	i	i	i	i	nt
COC(=O)[C@@]12CCCCC3=C1N(CCC3)C(=O)[C@H]2CC(=O)N1CCC(c2ccccc2)CC1	nt	nt	nt	nt	i	nt
COc1ccc(OC)c(CN2C(=O)c3ccnn3CC2(C)c2nnnn2C2CCCC2)c1 (stereo not given)	nt	nt	nt	nt	i	nt
CCCC(=O)NC(c1ccc(N(C)C)cc1)c1ccc2cccnc2c1O (stereo not given)	55	86	i	i	i	74
CC(C)CC1NC(=O)N(CC(=O)Nc2ccc3c(c2)CCC3)C1=O (stereo not given)	i	i	i	i	i	nt
COc1ccccc1N(Cc1ccccc1)S(=O)(=O)c1cccc(C(=O)NC2CC(C)(C)NC(C)(C)C2)c1	i	i	i	i	i	nt
CCCCC(=O)N[C@H]1CC[C@@]23CCCN2C(=O)CCC[C@H]3[C@H]1CCC	nt	nt	nt	nt	i	nt
CN(C)c1ccc2c(c1)OC(N)=C(C#N)C2c1cccc(F)c1 (stereo not given)	77	i	i	nt	nt	55
CCCCNC(=O)NS(=O)(=O)c1ccc(NC(=O)CSc2ncnc3scc(-c4ccc(C)cc4)c23)cc1	nt	nt	nt	nt	i	nt
CCCCCCCCN1CCS(=O)(=O)N(Cc2ccc(Cl)cc2)C(C(=O)OC)C1 (stereo not given)	nt	nt	nt	nt	i	nt
Cc1n[nH]c(C)c1S(=O)(=O)NCCc1c[nH]c2ccccc12	nt	nt	nt	nt	i	nt
CCc1ccc(-n2nc3cc(C)c(N)cc3n2)cc1	i	i	i	i	i	i
SMILES	Jurkat NFkB inh	Gli-Sufu block	697 NFkB inh	GalR3 antag	NR2F2 inh	Jurkat NFkB conf
COc1cc(OC)cc(C(C)c2ccc(C)cc2)c1 (stereo not given)	nt	nt	nt	nt	i	nt
COc1ccc2nc(Nc3ccccc3)sc2c1	i	i	i	i	i	i
COc1cc(Br)cc(/C=C/c2ccc3cccc(O)c3n2)c1OC	i	i	i	i	i	nt
CCOC(=O)C1CCN(C(=O)c2ccc(OCC(=O)Nc3cccc(C(F)(F)F)c3)cc2)CC1	i	i	i	i	i	nt
COc1cccc(N2CCN(C(=O)c3[nH]c(C)c(C(C)=O)c3C)CC2)c1	55	i	i	i	i	i
Nc1c(Cl)ncnc1NCCO	i	i	i	i	i	nt
COCCOC(=O)c1[nH]c2c(c1C)C(=O)CC(c1ccccc1)C2 (stereo not given)	i	i	i	nt	nt	nt
